Mito fusion yeast: qHTS Assay for Small Molecule Inhibitors of Mitochondrial Division or Activators of Mitochondrial Fusion. S. cerevisiae fusion-defective mutant growth rescue, CellTiterGlo 48 h. Potency, µM (doses to about 46.1 µM), without a hit: at the highest dose growth rescue (activation), actives largely listed as activators. hit rate 0.23% among 320,000; active = well fitted activation curve with a large enough effect; inconclusive = small, poorly fitted or top-dose-only effect; inactive = no such curve, though single readings can be large or run the other way; note: potency is the fitted concentration of half-maximal effect; % of control where 0% means no effect; nearly all actives have a fitted effect of over 45% in size
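S. cerevisiae fusion-defective temperature-sensitive mutants (e.g. fzo1-1, mgm1-5) grown 48 h at 37C in YPEG (ethanol/glycerol non-fermentable) medium with 23 nl compound per well; growth rescue read as CellTiterGlo luminescence.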
uPA surface inh: qHTS for Inhibitors of Cell Surface uPA Generation. cell surface uPA generation assay, qHTS. Potency, µM (top dose mostly 38.3 µM), without a hit: top-dose activity change, negative = inhibition, most hits filed as inhibitors. hit rate 0.31% among 330,000; active = well fitted inhibition curve with a large enough effect; inconclusive = small, poorly fitted or top-dose-only effect; inactive = no such curve, though single readings can be large or run the other way; tested in mouse RAW 264.7 cells; note: potency is the fitted concentration of half-maximal effect; % is set by controls: 0 for no effect and ±100 for the full control effect; nearly all actives have a fitted effect of over 55% in size
MBNL1 CUG block: qHTS Assay for Inhibitors of MBNL1-poly(CUG) RNA binding | Muscleblind-like protein 1 (Homo sapiens), Q9NR56 | TR-FRET MBNL1-His/biotin-(CUG)12 binding, 665/545 ratio | Potency, µM (doses to about 57.5 µM), for inactives: at the top dose activity change, negative = inhibition, usual class: inhibitors | hit rate 0.036% among 280,000 | AID 2675, 2010; active = well fitted inhibition curve with a large enough effect in the signal ratio, with a control signal flat, not every such curve was filed as active; inconclusive = small, poorly fitted or top-dose-only effect, or effect the other way, or a change in a side signal; inactive = no such curve, though single readings can be large or run the other way; the % refers to the signal ratio; note: potency is the fitted concentration of half-maximal effect; % is set by controls: 0 for no effect and ±100 for the full control effect
Target sequence (Q9NR56 whole entry, looked up): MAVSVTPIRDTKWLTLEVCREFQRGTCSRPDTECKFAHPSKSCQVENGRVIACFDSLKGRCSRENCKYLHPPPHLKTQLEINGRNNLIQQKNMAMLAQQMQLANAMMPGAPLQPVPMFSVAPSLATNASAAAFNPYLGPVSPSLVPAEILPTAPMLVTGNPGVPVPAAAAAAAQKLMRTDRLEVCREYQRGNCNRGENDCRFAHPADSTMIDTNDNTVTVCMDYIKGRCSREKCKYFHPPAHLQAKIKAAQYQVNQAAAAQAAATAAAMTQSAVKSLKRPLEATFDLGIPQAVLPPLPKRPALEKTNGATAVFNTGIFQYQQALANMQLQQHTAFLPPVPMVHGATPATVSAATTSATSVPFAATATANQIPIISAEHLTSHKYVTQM
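TR-FRET between His-tagged MBNL1 and biotin-(CUG)12 RNA, detected with Tb anti-His antibody (0.055 ng/ul) and streptavidin-XL665 (5 nM), 60 min at room temperature. Compounds titrated 92 nM to 58 uM; 665/545 nm ratio normalized to buffer and complex controls.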
Six1-Eya2 inh: qHTS Assay for Inhibitors of the Six1/Eya2 Interaction | AlphaScreen GST-Six1/His-Eya2 binding, biochemical; active compounds read low | activity change, % (concentration not given with the values) | hit rate 0.56% among 360,000 | Homeobox protein SIX1 (Homo sapiens) + Protein phosphatase EYA2 (Homo sapiens), …; note: % is set by controls: 0 for no effect and ±100 for the full control effect
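Six1/Eya2 binding was read as AlphaScreen signal after compounds were pinned into GST-Six1 plus His-tagged Eya2 (5X stock 250/500 nM) in pH 8.0 Tris/NaCl/TCEP buffer, beads added, then incubated 1 h, 37 C, dark.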
CtBP-E1A blk: qHTS Assay for Inhibitors of the CtBP/E1A Interaction; AlphaScreen GST-E1A/His-CtBP binding, 1536-well; active compounds read low; AID 651724, 2012; hit rate 0.49% among 340,000; activity change, % (concentration not given with the values); note: % is set by controls: 0 for no effect and ±100 for the full control effect
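AlphaScreen with 125 nM GST-E1A and 125 nM His-CtBP (5X stocks) in Tris pH 8.0, 300 mM NaCl, BSA, Tween 20, TCEP. Compounds preincubated 2 h at 37 deg C, then glutathione donor/nickel acceptor beads added for 1 h at 37 deg C in dark.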
Starred values were filed as active, the others as inactive; ? = inconclusive; · = no result given; [ ] = remark or other dose. The list is not random: actives were taken first. Their share in the collection is about 1.1%. Cut-off read from the data, not from the text of the source, unless noted: active = activity change below about -65%; inconclusive = mostly about -30% to -63%; inactive = weaker than that.

SMILES	Mito fusion yeast	uPA surface inh	MBNL1 CUG block	Six1-Eya2 inh	CtBP-E1A blk
CNS(=O)(=O)c1cc(C(=O)NCc2ccco2)ccc1Cl	1.9%	3.3%	-3.5%	-69.0*	21.0
CN(C)c1ccc(N=C/C=C2/N(C)c3ccccc3C2(C)C)cc1	-5.5%	?	?	-67.5*	·
CC(C)c1ccc(NC(=O)c2ccc(F)c(S(=O)(=O)N3CCc4ccccc4C3)c2)cc1	3.8%	·	·	·	·
Cc1cc(NC(=O)CSc2ccccc2)no1	7.0%	0.2%	0.4%	-12.9	-9.9
c1ccc(-c2nccc(-c3ccco3)n2)nc1	0.6%	-0.4%	2.5%	?	-67.4*
CC(=O)Nc1ccc(S(=O)(=O)N2C3CCCC2CC(NC(=O)C2CCCCC2)C3)cc1 (stereo not given)	1.7%	3.9%	-9.1%	-67.4*	-3.1
COc1ccc(Cc2c(O)nc(SCC(=O)c3ccc(OC)cc3)[nH]c2=O)cc1	-2.2%	-6.3%	0.7%	-86.4*	·
CCN(CC)c1ccc(/C=C2\C(=O)N(c3nnc(C)c(=O)[nH]3)N=C2C)cc1	-2.5%	-7.1%	31.6%	-91.5*	-92.4*
COc1cc(NS(=O)(=O)c2ccc(C)cc2)c2ncccc2c1	-1.2%	-10.5%	-9.3%	-71.7*	-78.8*
CCS(=O)(=O)NCC(c1cccnc1)N1CCN(c2ccc(OC)cc2)CC1 (stereo not given)	-0.2%	4.2%	1.8%	0.6	-75.2*
CCOc1ccc(Br)cc1CNc1ccc2c(c1)OCCO2	-0.5%	4.8%	-0.7%	-77.0*	?
O=C(NNC(=S)NC(=O)c1ccccc1[N+](=O)[O-])c1ccccc1O	-11.0%	-9.5%	-2.4%	-73.5*	-94.3*
O=C(c1cc(C2CC2)nn1-c1ccccc1)N1CCN(Cc2ccccc2F)CC1	28.5%	21.0%	·	-6.1	1.8
Cc1ccc(C(=O)NNC(=S)NC(=O)c2ccccc2)cc1	·	-5.8%	·	-13.4	-23.9
Cc1nc2ccccc2c(=O)n1/N=C/c1cc(Br)ccc1O	5.6%	-2.3%	3.0%	?	-65.4*
Cc1nc(Nc2ccc(C(=O)O)cc2)nc(Nc2ccc(C(=O)O)cc2)c1[N+](=O)[O-]	-2.3%	-2.0%	?	-75.1*	·
O=C(Cn1cnc([N+](=O)[O-])n1)N/N=C/c1cc(Cl)ccc1O	-0.9%	-8.9%	?	-92.0*	-94.1*
Cc1ccc(-c2[nH]ncc2/C=N/n2c(COc3ccccc3)nc3ccccc3c2=O)cc1	6.9%	-9.4%	-3.1%	-1.4	-0.9
COc1cc(/C=N/NC2=NCCCCC2)ccc1O	-3.7%	2.8%	6.3%	-4.6	2.0
Oc1ccc(COC2CCN(Cc3ccccc3)C2)c2cccnc12 (stereo not given)	-5.8%	·	·	·	·
Cn1ccnc1C(=O)Cc1ccc([N+](=O)[O-])cc1	·	-2.8%	·	2.1	-85.4*
Cc1nc2ccc(C(=O)N(C)Cc3ccco3)cn2c1N(C)C(=O)CCc1ccccc1	·	·	·	0.9	-4.3
Cc1cc(C)cc(NC(=O)CN2C(=O)COc3ccc(S(=O)(=O)N4CCCC4)cc32)c1	1.2%	6.8%	1.0%	-5.1	·
O=c1ccc2c(OCCCCc3ccccc3)c3ccoc3cc2o1	5.17µM*	·	·	·	·
C[C@H]1CN([C@@H](C)CO)C(=O)c2cc(C#Cc3ccccn3)cnc2O[C@@H]1CN(C)Cc1ccccc1	·	·	·	11.7	3.9
SMILES	Mito fusion yeast	uPA surface inh	MBNL1 CUG block	Six1-Eya2 inh	CtBP-E1A blk
O=C(CN1CCOCC1)N/N=C/C(Br)=C\c1ccccc1	4.3%	-6.2%	?	-21.6	-81.4*
COc1cccc(CNC(=O)CCC2CCCN(C/C=C/c3ccccc3OC)C2)c1 (stereo not given)	1.6%	-7.3%	6.5%	-9.7	-6.4
O=C(N/N=C/C(Br)=C/c1ccccc1)c1cnccn1	-13.5%	-13.9%	·	-81.6*	?
COc1ccc2c(c1O)C(=O)c1ccccc1C2=O	1.0%	·	?	·	·
O=C(CSc1n[nH]c(=O)[nH]c1=O)Nc1ccc2c(c1)C(=O)c1ccccc1C2=O	2.5%	-6.4%	?	-72.3*	-85.3*
CCN(CC)S(=O)(=O)c1ccc(N2CC(C(=O)NCc3ccco3)CC2=O)cc1 (stereo not given)	·	·	·	-7.6	-8.2
Clc1ccc(-c2nc(N3CCCCC3)nc3ccccc23)cc1	35.5µM*	-4.3%	5.8%	110.3	85.1
O=C(CNC(=O)c1ccccc1Br)N/N=C/c1ccccc1O	9.3%	-1.3%	25.1%	-65.2*	?
COc1ccc(CN(C)C[C@@H]2OCCCC[C@H](C)Oc3ccc(NC(=O)Nc4ccc(F)cc4)cc3C(=O)N([C@H](C)CO)C[C@H]2C)cc1	·	·	·	-11.0	-3.6
COc1cc(NC(=O)CN2C(=O)COc3ccc(S(=O)(=O)N4CCCC4)cc32)cc(OC)c1	13.4%	4.3%	-1.2%	?	-77.4*
CCc1ccc2c(c1)NC(=O)C2(C)Cc1ccccc1C#N (stereo not given)	·	·	·	5.9	-10.2
CCOC(=O)c1cn(-c2c(Cl)cccc2Cl)c2cc(Cl)c([N+](=O)[O-])cc2c1=O	-0.1%	8.91µM*	?	2.4	·
O=C1CC(c2ccccc2)n2nc(NC(=O)c3ccccn3)nc2N1 (stereo not given)	-8.2%	-10.9%	6.6%	-75.4*	?
COCCN(CCOC)Cc1cc(=O)oc2cc(C)cc(C)c12	·	·	·	4.7	-1.8
NC(CCc1ccccc1)c1csc(Nc2ccc(C(=O)NCCCO)cn2)n1 (stereo not given)	·	·	·	?	-68.9*
O=c1[nH]c(N/N=C\c2ccc3c(c2)OCO3)nc2ccccc12	-6.1%	-12.2%	?	?	-68.4*
CC1(C(=O)NCc2ccccc2)CSCC(=O)N1Cc1cccc(F)c1 (stereo not given)	·	·	·	12.6	8.8
Cc1cc(NC(=O)CSc2nnc(-c3ccc(O)cc3)o2)no1	-2.3%	?	-3.0%	?	-28.7
CCCC(=O)NC(c1ccccc1)c1ccc2cccnc2c1O (stereo not given)	-0.3%	-12.9%	24.8%	-66.3*	-91.4*
Cc1nnc(SCC(=O)Nc2nccs2)o1	-0.5%	4.8%	-7.4%	?	-73.2*
Cc1[nH]c2ccccc2c1-c1csc(NC(=O)CSCCO)n1	20µM*	0.9%	8.1%	-14.6	-16.5
